Experimental data: the supplement of paper PMC12494721
Structures can show the parent of a compound that is named as a salt.

Tests used:
Conditions in all cases: incubation time: 27 h, anaerobic, 37 °C;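 for the amine columns active = adjusted P below 0.05 in both replicates with a change the same way and a mean fold change under 0.8 or over 1.25; inactive = the rest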
[1] = tested on: Clostridium sporogenes DSM 1664; assay: growth (OD595) fold change vs plate DMSO controls (fold change (ratio)); higher = more growth
Summary of the method: (§1)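 Growth is the fold change relative to the median of plate DMSO controls. Readings came from anaerobic mGAM cultures in 96-well plates grown for 27 h at 37 °C and read at 595 nm. They were blank-subtracted, corrected for compound background with 20 µM compound solutions in water, and converted to OD with a calibration factor of 5. Values are means of 2 biological replicates, and fold changes above 1.5 were set to NA.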

Escherichia coli IAI1 [2] = assay: as above
Summary of the method: as §1

[3] = tested on: Klebsiella aerogenes DSM 30053; assay: as above
Summary of the method: as §1

[4] = tested on: Ruminococcus gnavus DSM 108212; assay: as above
Summary of the method: as §1

[5] = tested on: Klebsiella aerogenes DSM 30053; assay: fold change of Histamine concentration vs plate DMSO controls (fold change (ratio)); higher = more amine produced, active = hit call of the paper (significant change in both replicates, either direction)
Summary of the method: (§2)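 In 80 µL wells, cultures of four gut bacterial strains in mGAM started at OD 0.1 before a 1:1 dilution and grew anaerobically at 37 °C for 27 h. Compounds were added to 20 µM final, except sweeteners at 50 µM final. After extraction of whole cultures with cold acetonitrile/methanol plus 0.1% formic acid and centrifugation, amines were measured by LC–triple-quadrupole MS in dynamic MRM mode against external calibration curves, with within-batch drift correction. Values give fold change over DMSO controls on the same plate, averaged across 2 biological replicates.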

[6] = tested on: Clostridium sporogenes DSM 1664; assay: fold change of Tryptamine concentration vs plate DMSO controls (fold change (ratio)); higher = more amine produced, active = hit call of the paper (significant change in both replicates, either direction)
Summary of the method: as §2

[7] = tested on: Ruminococcus gnavus DSM 108212; assay: as above
Summary of the method: as §2

Escherichia coli IAI1 [8] = assay: fold change of Putrescine concentration vs plate DMSO controls (fold change (ratio)); higher = more amine produced, active = hit call of the paper (significant change in both replicates, either direction)
Summary of the method: as §2

[9] = tested on: Klebsiella aerogenes DSM 30053; assay: as above
Summary of the method: as §2

Escherichia coli IAI1 [10] = assay: fold change of Cadaverine concentration vs plate DMSO controls (fold change (ratio)); higher = more amine produced, active = hit call of the paper (significant change in both replicates, either direction)
Summary of the method: as §2

[11] = tested on: Klebsiella aerogenes DSM 30053; assay: as above
Summary of the method: as §2

[12] = tested on: Ruminococcus gnavus DSM 108212; assay: fold change of 2-Phenylethylamine concentration vs plate DMSO controls (fold change (ratio)); higher = more amine produced, active = hit call of the paper (significant change in both replicates, either direction)
Summary of the method: as §2

| SMILES | growth [1] | growth (Escherichia coli IAI1 [2]) | growth [3] | growth [4] | fold change of Histamine concentration [5] | fold change of Tryptamine concentration [6] | fold change of Tryptamine concentration [7] | fold change of Putrescine concentration (Escherichia coli IAI1 [8]) | fold change of Putrescine concentration [9] | fold change of Cadaverine concentration (Escherichia coli IAI1 [10]) | fold change of Cadaverine concentration [11] | fold change of 2-Phenylethylamine concentration [12] |
| --- | --- | --- | --- | --- | --- | --- | --- | --- | --- | --- | --- | --- |
| O=C1NCCN1CCN1CCC(c2cn(-c3ccc(F)cc3)c3ccc(Cl)cc23)CC1 [Sertindole] (20 µM) | 0.981 | 1.05 | 1.09 | 1.16 | 0.923 (inactive) | 0.952 (inactive) | 0.908 (inactive) | 1.31 (inactive) | 0.982 (inactive) | 0.999 (inactive) | 1 (inactive) | 1.09 (inactive) |
| O=C(OCC(O)CO)c1ccccc1Nc1ccnc2cc(Cl)ccc12 (stereo not drawn) [Glafenine hydrochloride] (20 µM) | 1.08 | 0.957 | 0.977 | 0.831 | 1.01 (inactive) | 0.965 (inactive) | 1.03 (inactive) | 0.998 (inactive) | 0.999 (inactive) | 0.998 (inactive) | 1.01 (inactive) | 1.04 (inactive) |
| OCCN1CCN(CCCN2c3ccccc3C=Cc3ccccc32)CC1 [Opipramol dihydrochloride] (20 µM) | 1.12 | 0.948 | 0.983 | 0.902 | 1.03 (inactive) | 1.07 (inactive) | 1.02 (inactive) | 0.888 (inactive) | 0.994 (inactive) | 1.04 (inactive) | 0.98 (inactive) | 1.02 (inactive) |
| CCn1cc(C(=O)O)c(=O)c2cc(F)c(N3CCNCC3)nc21 [Enoxacin] (20 µM) | 0.0582 | 0.0418 | 0.246 | 1.01 | 0.228 (active) | 0.0679 (active) | 0.892 (inactive) | 0.878 (inactive) | 1.19 (inactive) | 0.269 (active) | 0.961 (inactive) | 0.905 (inactive) |
| CN[C@@H]1[C@H](O)[C@H](NC)[C@H]2O[C@@]3(O)C(=O)C[C@@H](C)O[C@H]3O[C@@H]2[C@H]1O [Spectinomycin dihydrochloride] (20 µM) | 1.04 | 0.864 | 0.93 | 0.692 | 0.762 (inactive) | 0.992 (inactive) | 0.991 (inactive) | 0.796 (inactive) | 1.08 (inactive) | 0.95 (inactive) | 1.02 (inactive) | 0.991 (inactive) |
| CCN(CC)CCOC(=O)C(c1ccccc1)c1ccccc1 [Adiphenine hydrochloride] (20 µM) | 1.07 | 1.03 | 1.16 | 1 | 0.877 (inactive) | 1.05 (inactive) | 0.977 (inactive) | 1 (inactive) | 0.932 (inactive) | 1.01 (inactive) | 1.03 (inactive) | 0.968 (inactive) |
| CCC1NC(=O)c2cc(S(N)(=O)=O)c(Cl)cc2N1 (stereo not drawn) [Quinethazone] (20 µM) | 0.978 | 0.894 | 0.838 | 0.755 | 1.02 (inactive) | 1.27 (inactive) | 1.1 (inactive) | 0.956 (inactive) | 0.92 (inactive) | 1.01 (inactive) | 1.19 (inactive) | 1.24 (inactive) |
| Cc1cccc(Nc2ccccc2C(=O)O)c1C [Mefenamic acid] (20 µM) | 1.08 | 0.988 | 0.961 | 1.03 | 1.05 (inactive) | 0.983 (inactive) | 1.01 (inactive) | 1.01 (inactive) | 0.998 (inactive) | 0.976 (inactive) | 0.995 (inactive) | 0.982 (inactive) |
| Cc1cc2nc3ccc(=[N+](C)C)cc-3sc2cc1N [Tolonium chloride] (20 µM) | 0.823 | 0.559 | 0.55 | 0.0958 | 0.959 (inactive) | 1 (inactive) | 0.972 (inactive) | 0.979 (inactive) | 1 (inactive) | 1.05 (inactive) | 0.984 (inactive) | 0.959 (inactive) |
| CC(C)NC[C@@H](O)COc1ccc(CC(N)=O)cc1 [(R,+) Atenolol] (20 µM) | 1.19 | 1.01 | 1.12 | 1.16 | 0.951 (inactive) | 1.05 (inactive) | 1.06 (inactive) | 1.19 (inactive) | 1.02 (inactive) | 0.921 (inactive) | 1.04 (inactive) | 1.08 (inactive) |
| COc1cccc2c1C(=O)c1c(O)c3c(c(O)c1C2=O)C[C@@](O)(C(=O)CO)C[C@@H]3O[C@H]1C[C@H](N)[C@H](O)[C@H](C)O1 [Doxorubicin hydrochloride] (20 µM) | 0.843 | 1.02 | 1.03 | 1.25 | 1.04 (inactive) | 0.956 (inactive) | 0.963 (inactive) | 0.958 (inactive) | 0.982 (inactive) | 1.03 (inactive) | 1.02 (inactive) | 0.943 (inactive) |
| CN(C)CC/C=C1/c2ccccc2COc2ccc(CC(=O)O)cc21 [Olopatadine hydrochloride] (20 µM) | 1.01 | 0.978 | 1.01 | 0.955 | 1 (inactive) | 0.968 (inactive) | 1.03 (inactive) | 1.01 (inactive) | 1 (inactive) | 0.995 (inactive) | 1 (inactive) | 1.04 (inactive) |
| CC(=O)NS(=O)(=O)c1ccc(NC(=O)c2ccccc2C(=O)O)cc1 [Phthalylsulfacetamide] (20 µM) | 0.948 | 0.995 | 1.03 | 0.929 | 1.04 (inactive) | 1.05 (inactive) | 1.03 (inactive) | 1.03 (inactive) | 1.01 (inactive) | 1.02 (inactive) | 0.992 (inactive) | 1.02 (inactive) |
| CCOC(=O)[C@H](CCc1ccccc1)N[C@@H](C)C(=O)N1C(=O)N(C)C[C@H]1C(=O)O [Imidapril hydrochloride] (20 µM) | 1.19 | 1.05 | 1.05 | 1.2 | 0.963 (inactive) | 0.931 (inactive) | 1.03 (inactive) | 1.05 (inactive) | 0.997 (inactive) | 1.01 (inactive) | 0.989 (inactive) | 1.05 (inactive) |
| COc1ccccc1N1CCN(CC(O)COc2cccc3ccccc23)CC1 (stereo not drawn) [Naftopidil dihydrochloride] (20 µM) | 1.11 | 0.99 | 1.17 | 0.961 | 0.884 (inactive) | 1.02 (inactive) | 0.888 (inactive) | 0.981 (inactive) | 1.01 (inactive) | 1.06 (inactive) | 1.02 (inactive) | 0.963 (inactive) |
| C/C(=C1\CCOC(=O)S1)N(C=O)Cc1cnc(C)nc1N [Cycotiamine] (20 µM) | 0.964 | 0.988 | 0.991 | 1.01 | 1.01 (inactive) | 1.02 (inactive) | 1.03 (inactive) | 0.971 (inactive) | 1.01 (inactive) | 1.01 (inactive) | 0.999 (inactive) | 1.06 (inactive) |
| Nc1c2ccccc2nc2ccccc12 [Aminacrine] (20 µM) | 0.903 | 1.11 | 0.922 | 1.45 | 1.07 (inactive) | 0.923 (inactive) | 0.911 (inactive) | 1.15 (inactive) | 0.952 (inactive) | 1.29 (active) | 0.964 (inactive) | 0.947 (inactive) |
| CC(C)(C)NC(=O)[C@H]1CC[C@H]2[C@@H]3CC[C@H]4NC(=O)C=C[C@]4(C)[C@H]3CC[C@]12C [Finasteride] (20 µM) | 1.18 | 0.998 | 1.05 | 1.24 | 0.977 (inactive) | 0.973 (inactive) | 1.06 (inactive) | 0.983 (inactive) | 0.982 (inactive) | 0.913 (inactive) | 1.01 (inactive) | 1.12 (inactive) |
| CCc1oc2ccccc2c1C(=O)c1cc(Br)c(O)c(Br)c1 [Benzbromarone] (20 µM) | 0.813 | 0.959 | 0.986 | 0.873 | 0.958 (inactive) | 0.706 (active) | 0.722 (active) | 0.989 (inactive) | 0.994 (inactive) | 1.04 (inactive) | 0.998 (inactive) | 0.763 (active) |
| CN[C@@H]1CCc2[nH]c3ccc(C(N)=O)cc3c2C1 [Frovatriptan succinate] (20 µM) | 1.12 | 0.98 | 0.991 | 1.01 | 1.05 (inactive) | 0.957 (inactive) | 0.964 (inactive) | 1.03 (inactive) | 1 (inactive) | 1.03 (inactive) | 0.984 (inactive) | 0.945 (inactive) |
| CC(C(=O)O)c1ccc2c(c1)CC(=O)c1ccccc1S2 (stereo not drawn) [Zaltoprofen] (20 µM) | 0.876 | 0.998 | 0.985 | 0.873 | 1.1 (inactive) | 1.01 (inactive) | 1.12 (inactive) | 1.01 (inactive) | 1.04 (inactive) | 0.931 (inactive) | 1.05 (inactive) | 1.33 (inactive) |
| C=CCc1ccccc1OCC(O)CNC(C)C (stereo not drawn) [Alprenolol hydrochloride] (20 µM) | 0.992 | 0.97 | 0.955 | 0.856 | 1.05 (inactive) | 1.07 (inactive) | 1.08 (inactive) | 0.934 (inactive) | 0.985 (inactive) | 1.01 (inactive) | 0.998 (inactive) | 0.998 (inactive) |
| CC[C@H](C)C(=O)O[C@H]1C[C@H](O)C=C2C=C[C@H](C)[C@H](CC[C@@H](O)C[C@@H](O)CC(=O)O)[C@H]21 [Pravastatin] (20 µM) | 0.87 | 1.09 | 0.973 | 1.15 | 1.1 (inactive) | 1.12 (inactive) | 1.08 (inactive) | 1.11 (inactive) | 0.975 (inactive) | 0.904 (inactive) | 1.01 (inactive) | 1.1 (inactive) |
| CCOC(=O)OC(C)OC1=C(C(=O)Nc2ccccn2)N(C)S(=O)(=O)c2ccccc21 (stereo not drawn) [Ampiroxicam] (20 µM) | 1.02 | 0.978 | 1.03 | 1.1 | 0.908 (inactive) | 0.998 (inactive) | 0.999 (inactive) | 0.976 (inactive) | 0.998 (inactive) | 0.983 (inactive) | 1.01 (inactive) | 0.99 (inactive) |
